The list is not random: actives were taken first. Their share in the collection is about 2.4%.
D2 antagonist: HTS Assay for Allosteric Antagonists of the Human D2 Dopamine Receptor: Primary Screen for Antagonists | inhibition, % at 10 µM | 340,000 compounds, 2% hits | HEK293 TREx D2 cells, calcium flux, dopamine EC80 | AID 485344, 2010 | D(2) dopamine receptor (Homo sapiens), P14416; in the data active = inhibition above about 30%; inactive = below that, where a call was filed; also: 0% is about no effect
Target sequence (P14416 whole entry, looked up): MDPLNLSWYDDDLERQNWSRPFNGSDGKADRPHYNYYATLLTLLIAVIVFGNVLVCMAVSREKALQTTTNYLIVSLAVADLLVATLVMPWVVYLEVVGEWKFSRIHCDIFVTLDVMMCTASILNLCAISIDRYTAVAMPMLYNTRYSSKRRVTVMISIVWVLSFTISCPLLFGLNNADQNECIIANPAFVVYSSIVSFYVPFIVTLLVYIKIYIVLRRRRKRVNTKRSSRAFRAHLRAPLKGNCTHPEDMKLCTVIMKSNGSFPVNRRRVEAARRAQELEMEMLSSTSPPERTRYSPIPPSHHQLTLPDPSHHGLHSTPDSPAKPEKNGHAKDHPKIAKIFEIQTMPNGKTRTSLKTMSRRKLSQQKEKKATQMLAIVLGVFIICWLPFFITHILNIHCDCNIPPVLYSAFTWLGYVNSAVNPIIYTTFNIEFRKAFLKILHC
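Cells plated overnight at 30 C with tetracycline; no-wash calcium dye, 30–90 min RT; 10 s baseline; compound pinned; 180 s read; EC80 dopamine added; another 180 s read.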
D2 PAM-1: Beta-Arrestin HTS for Positive Allosteric Modulators of the Human D2 Dopamine Receptor: Potentiators. potentiation, % (test concentration not listed). 360,000 compounds, 0.23% hits. DiscoveRx D2 beta-arrestin cells, luminescence, 90 min; 100% = 57 uM dopamine signal. D(2) dopamine receptor (Homo sapiens), P14416; in the data active = potentiation above about 50%; inconclusive = mostly about 30% to 49%
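PathHunter beta-arrestin assay in DiscoveRx D2 cells. Compounds were added with an EC20 of dopamine (50 nM final) for 90 min at 37 deg C. Luminescence was read 1 h after detection reagent, with 57 uM dopamine as the EC100 control.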
D2 PAM-2: HTS Assay for Positive Allosteric Modulators of the Human D2 Dopamine Receptor: Primary Screen for Potentiators. HEK293 T-REx D2, calcium flux, EC20 dopamine potentiation. 340,000 compounds, 0.34% hits. potentiation, % at 10 µM. D(2) dopamine receptor (Homo sapiens), P14416;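 active = potentiation over 3 SD above the plate norm, cut at about 30% in these data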; also: 0% is about no effect
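Tetracycline-induced HEK293 T-REx cells force-coupled to calcium signalling expressed D2; compounds were pin-added after a 10 s baseline, read kinetically 180 s, then an EC20 dopamine challenge followed with a further 180 s calcium read.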
D2 ag-1: HTS Assay for Allosteric Agonists of the Human D2 Dopamine Receptor: Primary Screen for Agonists. HEK293 T-REx D2 cells, calcium flux agonist mode. activation, % at 2 µM. 340,000 compounds, 0.53% hits. D(2) dopamine receptor (Homo sapiens), P14416;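 active = activation over 3 SD above normal in the single-dose calcium agonist read, cut at about 30% in these data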; also: 0% is about no effect
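Calcium-flux readout, 1 cycle/sec over 180 s following compound pin transfer, in inducible HEK293 Trex D2 cells (force-coupled); dopamine controls included. Positive calcium responses during this window marked compounds as potential agonists.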
D2 ag-2: Beta-Arrestin HTS for Positive Allosteric Modulators of the Human D2 Dopamine Receptor: Agonists. DiscoveRx PathHunter D2 beta-arrestin, luminescence, 90 min; 100% = 57 uM dopamine signal. activation, % (test concentration not listed). 360,000 compounds, 0.084% hits. AID 624465, 2012; in the data active = activation above about 40%; inconclusive = between about 15% and that limit
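DiscoveRx PathHunter D2 beta-arrestin cells (2,100/well) attached overnight, then compound-stimulated 90 min at 37 C in HBSS/10 mM HEPES/0.1% Tween-20 buffer; beta-galactosidase complementation read by luminescence after 1 h at ambient temperature. Dopamine 57 uM final (EC100) as control.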
Numbers without * were called inactive; u = inconclusive; x = no result shown; ! = not confirmed by another sample.

SMILES	D2 antagonist	D2 PAM-1	D2 PAM-2	D2 ag-1	D2 ag-2
COc1ccc(NC(=O)CCc2nnc3n(CC(C)C)c(=O)c4ccccc4n23)cc1	x	x	14.7	0.4	x
Cc1cc(C)cc(OCc2cc(=O)n3c(-c4ccccc4)csc3n2)c1	x	x	1.5	0.8	x
CCc1cccc(C)c1NS(=O)(=O)c1cc2[nH]c(=O)c(=O)[nH]c2cc1C	x	x	0.7	-1.0	x
COc1cccc(CN2CCN(Cc3ccc(O)c(OC)c3)CC2CCO)c1 (stereo unspecified)	36.3*	-17.5	-7.8	0.7	-5.0
O=C(c1ccco1)N1CCN(Cc2cn[nH]c2-c2ccc(F)cc2F)CC1	-19.5	4.4	-5.0	28.0	3.9
O=C(NC1CCN(Cc2ccc3ccccc3c2)CC1)c1ccccc1	50.9*	-34.0	-22.9	-1.7	-2.8
CC(=O)c1ccc(OCC(O)CN2CCN(Cc3ccc4c(c3)OCO4)CC2)cc1 (stereo unspecified)	56.2*!	-6.2	3.2	1.7	-2.2
CNC(=S)N1N=C(c2ccc(OC)cc2)CC1c1ccc(Cl)cc1Cl (stereo unspecified)	15.2	0.4	-3.5	0.2	0.6
CCN1CCN(c2nc(Nc3cccc(C)c3)nc(N)c2[N+](=O)[O-])CC1	84.9*	-14.7	-18.3	-0.2	-6.2
CCOCCCNC(=O)c1cc(C)nn1-c1ccccc1	36.1*	-4.8	6.0	1.1	-6.1
CCN(CCC(=O)Nc1cc([N+](=O)[O-])ccc1OC)Cc1ccccc1	78.9*	-38.7	-24.7	1.4	-1.3
COc1ccc(NC(=O)CCCN2C(=O)C3C4C=CC(C4)C3C2=O)c(OC)c1 (stereo unspecified)	35.3*	5.2	16.9	-0.2	-2.0
COc1ccc(S(=O)(=O)N2CCOC23CCN(C(=O)c2ccccc2Br)CC3)cc1	25.5	-4.3	70.8*	-0.1	-2.5
COCc1c(C(=O)N2CCN(Cc3ccc(C#N)cc3)CC2)oc2ccccc12	4.8	-3.9	3.6	-0.4	-3.5
Cn1cc(CC(=O)NCc2ccc(F)cc2)c2ccccc21	-29.2	-6.0	9.2	-0.4	-0.7
Cc1ccc(OCC(=O)Nc2ccc(O)c(-c3nc4ccccc4o3)c2)cc1	-0.1	-11.2	32.1*	0.5	0.7
CN(C)c1ccc(/C=C(\C#N)c2nc(-c3ccc(Cl)c(Cl)c3)cs2)cc1	x	x	-1.8	1.0	x
COC(=O)Nc1ccc(S(=O)(=O)N2CCCC(C(=O)Nc3cccnc3)C2)cc1 (stereo unspecified)	43.4*	-10.0	7.1	-0.6	1.5
c1ccc(-c2csc3ncnc(N4CCN(Cc5ccc6c(c5)OCO6)CC4)c23)cc1	-5.7	-19.2	-14.4	0.0	-2.0
COc1ccccc1C(=O)Nc1ccccc1C(=O)OCc1cc(=O)n2ccsc2n1	x	x	-0.5	0.7	x
Cc1ccccc1-c1noc(N)c1C#N	13.0	76.0*	-8.2	-0.3	13.3
Cc1ccc(C(=O)N2CCN(Cc3ccc4c(c3)OCO4)CC2)c(Cl)c1	72.6*	-8.8	-29.7	-0.6	2.1
O=C(NCCCN1CCCC1=O)Nc1ccc(Cl)cc1	x	-7.1	x	x	0.3
CCN1/C(=C/C=C/c2sc3ccccc3[n+]2CC)Sc2ccccc21	x	-22.9	x	x	-6.8
COc1ccc(-c2cc(C(F)(F)F)n3ncc(C(=O)N4CCc5ccccc5C4)c3n2)cc1	-8.2	-5.0	1.6	1.3	-1.2
SMILES	D2 antagonist	D2 PAM-1	D2 PAM-2	D2 ag-1	D2 ag-2
CN(C)CCNC(=O)CN1C(=O)COc2ccc(C(C)(C)C)cc21	35.5*	-10.7	1.4	-0.1	-2.5
CCC(Oc1ccccc1)C(=O)Nc1ccccc1C(=O)N1CCCCC1 (stereo unspecified)	-13.4	69.0*	-14.1	-0.1	-2.2
Cc1ccc(C(=O)NC(=S)N2CCN(c3ccc([N+](=O)[O-])cc3)CC2)cc1	6.9	-16.0	5.6	0.0	2.8
O=C(Nc1ccnn1C1CCN(C/C=C/c2ccccc2)CC1)c1ccccc1Cl	79.7*	-13.5	-24.6	82.9*	u
CCOc1ccc(N2CC(NC(=O)c3ccc(S(=O)(=O)N4CCCCC4)cc3)CC2=O)cc1 (stereo unspecified)	x	x	20.5	0.3	x
Cc1cc(C)c(NC(=O)C(C)Sc2nnc(-c3ccco3)n2-c2ccccc2)c(C)c1 (stereo unspecified)	10.3	x	7.3	-0.1	x
O=C(c1cc2ccccc2o1)N1CCN(Cc2ccc3c(c2)OCO3)CC1	77.7*	-32.8	-19.1	-0.5	-0.9
CC(C)(C)c1ccc(C(=O)NC(=S)NNC(=O)c2cccs2)cc1	56.4*	-11.5	-13.0	51.0*	-1.7
COc1ccc(Br)cc1CN1CCN(Cc2c[nH]c3ccccc23)CC1	86.8*	-15.1	-21.8	1.6	-2.8
CC(C)(C)OC(=O)N1CCNc2ccccc2C1	30.5*	-36.3	-4.1	1.2	-4.3
Cc1nc(/N=C(\N)NC(=O)N2c3ccccc3Sc3ccccc32)nc2ccccc12	-10.2	55.0*	-2.7	0.4	5.7
O=c1ccc(/C=C/c2ccccc2)nn1Cc1ccc(Cl)cc1Cl	-7.1	-11.1	2.5	1.3	-10.0
CCN(CC)c1ccc(NC(=O)CN2CCN(c3ccccc3OC)CC2)cc1	x	x	-6.7	-5.6	x
Cc1ccc(S(=O)(=O)N(C)C)cc1NC(=S)NC(C)CCCC(C)C (stereo unspecified)	74.9*	-40.8	-22.8	0.4	3.8
CCOC(=O)N1CCN(Cc2c(NC(=O)c3ccco3)sc(C)c2C)CC1	7.0	-4.5	x	-0.3	4.4
C=CCn1c(N)c(-c2nc3ccccc3n2C)sc1=S	-13.8	-9.3	30.6*	0.8	-0.8
COc1ccc(NC(=O)c2ccc(NC(=O)CN3CCN(c4ccc(O)cc4)CC3)cc2)cc1	x	22.9	x	x	124.3*
CCC(C)NC(=O)C1=CC(c2ccc3c(c2)OCO3)=NS(=O)(=O)N1C (stereo unspecified)	x	x	4.3	10.5	x
Cc1cc(C)c2c(n1)nn1c(C)c(CCC(=O)NCc3ccc(Cl)cc3)c(C)nc21	x	x	11.7	-0.9	x
O=C(Nc1nnc2n1CCS2)c1cc(C(F)(F)F)cc(C(F)(F)F)c1	x	x	-5.2	x	x
CCCCN1CCCc2cc(CN(CCCN3CCOCC3)C(=O)Nc3ccc(CC)cc3)ccc21	x	x	-16.1	0.1	x
